# Source: PubChem BioAssay
# Most compounds without a hit are left out; they make up all but 27% or so of the library.
# sEH inh: blocks human soluble epoxide hydrolase activity; inhibition, % at 2 µM; P34913; recombinant human sEH enzymatic activity assay; AID 707; 91,000 tested, 0.34% active; in the data active = inhibition above about 80%
# CYP2C19 inh: blocks human cytochrome P450 2C19 | AID 778 | 96,000 tested, 21% active | P33261 | inhibition, % at 5 µM | CYP2C19 Supersomes, luciferin-H EGE luminescence, 30 min;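 active = CYP2C19 inhibition above a set limit at 5 µM in the primary screen, cut at about 50% in these data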;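 also: plate controls were negative control wells for no effect and 2.5 mM tranylcypromine positive control for full effect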
# CYP2C19 act: activators of human cytochrome P450 2C19; P33261; recombinant CYP2C19, luciferin-H EGE luminescence; hits give high values; 0 = fully inhibited enzyme, 1 = untreated enzyme; activation factor at 5 µM; 96,000 tested, under 10 active; AID 1025;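 active = activation factor of at least 2 at 5 µM in the primary screen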;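 also: 0 = wells with 2.5 mM tranylcypromine and 1 = vehicle-only wells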
# CYP2C9 act: increases human cytochrome P450 2C9 activity; activation factor at 5 µM; recombinant CYP2C9, luciferin-H conversion, luminescence; hits give high values; factor 1 = untreated enzyme, 0 = blocked; 96,000 tested, 1.4% active; AID 1024; P11712;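 active = activation factor of 2 or more for CYP2C9 at a 5 µM dose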;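 also: 0 = sulfaphenazole-blocked wells and 1 = vehicle-only wells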
# Target sequence (P11712 whole entry, looked up): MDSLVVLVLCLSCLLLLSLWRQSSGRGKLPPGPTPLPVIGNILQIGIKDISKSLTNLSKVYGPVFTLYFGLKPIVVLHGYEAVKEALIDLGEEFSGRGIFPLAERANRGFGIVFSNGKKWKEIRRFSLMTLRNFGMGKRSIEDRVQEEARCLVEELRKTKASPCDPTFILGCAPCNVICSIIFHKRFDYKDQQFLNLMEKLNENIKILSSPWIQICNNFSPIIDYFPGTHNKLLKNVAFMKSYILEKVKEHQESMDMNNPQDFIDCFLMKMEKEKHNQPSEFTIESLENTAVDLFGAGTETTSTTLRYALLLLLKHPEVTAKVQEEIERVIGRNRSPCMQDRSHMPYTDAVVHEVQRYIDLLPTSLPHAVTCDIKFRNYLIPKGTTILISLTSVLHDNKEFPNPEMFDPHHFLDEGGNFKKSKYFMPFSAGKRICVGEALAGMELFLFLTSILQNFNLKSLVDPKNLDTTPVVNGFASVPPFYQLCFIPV
# sEH act: increases human soluble epoxide hydrolase activity; P34913; purified human sEH enzymatic activity, activator screen; activation, % at 2 µM; 91,000 tested, 0.04% active; in the data active = activation above about 37%
# CYP2C9 inh: human CYP2C9 inhibition; P11712; CYP2C9 Supersomes, luciferin-H conversion, luminescence; inhibition, % at 5 µM; 96,000 tested, 20% active;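 active = blocking of liver enzyme CYP2C9 beyond about 50% at 5 µM, limit read from the data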
# An asterisk follows results filed as active; . = no result given.
SMILES,sEH inh,CYP2C19 inh,CYP2C19 act,CYP2C9 act,sEH act,CYP2C9 inh
CN(C(=O)c1ccc(=O)[nH]c1)C1(C(=O)NC2CCCCC2)CCCCC1,10,-11,1.1,1.1,-10,-8
O=c1ccc(/C=C/c2ccccc2)nn1Cc1ccccc1Cl,-10,35,0.6,0.5,7,52*
NC[C@@]12CCCC1C1CCC2C1 (some centres undefined),.,-12,1.1,1.1,.,-14
COc1ccc(/C=N/NC(=O)c2ccc3ccccc3c2)cc1OS(=O)(=O)c1ccc(NC(C)=O)cc1,33,78*,0.2,0.1,-33,87*
COC(=O)C1C2C=CC(C3CC23)C1C(=O)OCC(=O)c1ccccc1 (centres undefined),5,95*,0,0.4,-3,57*
CCOC(=O)c1c(NC(=O)CSc2nnnn2CC)sc(C)c1C,4,14,0.9,0.5,-3,52*
O=C(Nc1c(-c2ccccc2)nc2sccn12)c1ccccc1,.,79*,0.2,0.3,.,74*
CC(C)CCNc1ncnc2c1nnn2Cc1ccccc1Cl,.,15,0.8,2.4*,.,-139
Cc1cc(C(=O)N2CCN(C(c3ccccc3)c3ccccc3)CC2)no1,5,42,0.6,0.7,-6,35
CN(Cc1nc(-c2ccccn2)no1)S(=O)(=O)c1ccccc1,-19,64*,0.4,0.8,13,15
O=C(Nc1ccc(Cl)c(Cl)c1)N(CCCN1CCOCC1)Cc1cccs1,-6,89*,0.1,0.2,5,84*
COc1cccc(C2=NOC(C(=O)Nc3cc(OC)c(OC)c(OC)c3)C2)c1 (centres undefined),5,20,0.8,1.1,-6,-8
O=C1c2ccccc2C(=O)N1CCCCSc1nnnn1-c1ccccc1,.,48,0.5,0.5,.,51*
CCOc1ccccc1-n1c(COc2ccccc2)nnc1SCC(N)=O,-19,38,0.6,1,20,4
COc1ccc(/C=N/NC(=O)Cc2csc(Nc3cccc(C(F)(F)F)c3)n2)cc1C,10,.,.,.,-10,.
Cc1cc2c(C)cc(=O)oc2c2c1NCCC2,-3,16,0.8,3.1*,6,-210
COc1ccccc1N1C(=O)CC(Sc2ncccc2C(=O)O)C1=O (centres undefined),3,.,.,.,-5,.
Cn1c(SCc2cccnc2)nnc1-c1c[nH]c2ccccc12,.,83*,0.2,0.5,.,49
COc1ccccc1OCC(=O)Nc1ccc(C(N)=O)cc1,9,7,0.9,0.8,-8,19
O=C(CN1CCOCC1)N(c1ccccc1)c1ccc2ccccc2c1,-6,76*,0.2,0.6,5,45
CC1CN(S(=O)(=O)c2ccc(NC(=O)CCCN3C(=O)c4ccccc4C3=O)cc2)CC(C)O1 (centres undefined),68,28,0.7,0.5,-68,50*
CCCOc1cccc(NC(=O)c2cc(C)oc2C)c1,10,16,0.8,0.9,-10,9
O=c1c2ccccc2nc(-c2ccccc2)n1CCCn1ccnc1,-7,72*,0.3,0.3,8,70*
CCn1c(CCNC(=O)c2ccc(F)cc2)nc2ccccc21,8,95*,0.1,3.3*,-9,-230
CCOC(=O)c1c(NC(=O)CSc2nnc(-c3ccco3)o2)sc(C(C)=O)c1C,16,14,0.9,0.3,-18,70*
SMILES,sEH inh,CYP2C19 inh,CYP2C19 act,CYP2C9 act,sEH act,CYP2C9 inh
Cc1cc(C)nc(SCc2nnc(SCC(=O)Nc3nccs3)n2C)n1,-14,.,.,.,12,.
Cc1ccccc1Nc1nc(N)nc(CSc2nnc3sc4ccccc4n23)n1,-16,-12,1.1,2.4*,15,-136
CCOC(=O)c1c(C)nc2c(c1C)/C(=N/O)CC(C)(C)C2,.,64*,0.4,0.5,.,54*
N#Cc1nc(-c2ccco2)oc1N1CCN(c2cccc(Cl)c2)CC1,-7,76*,0.2,0.3,9,69*
Cc1ccc(C)c(NS(=O)(=O)c2cc(C(=O)N3CCc4ccccc4C3)ccc2Cl)c1,35,36,0.6,0.4,-34,59*
Cn1cccc1Cc1nnc(SCC(=O)Nc2ccc(Cl)cc2)n1-c1ccc(F)cc1,.,54*,0.5,0.4,.,58*
Cc1cc(C)nc(SCCS(=O)(=O)Cc2ccccc2)n1,-1,83*,0.2,1.2,-1,-24
CCOc1cc(C2C(C#N)=C(N)Oc3n[nH]c(-c4ccccc4)c32)ccc1O (centres undefined),.,71*,0.3,0.1,.,94*
COc1ccc(C(CNC(=O)c2ccc(S(=O)(=O)N3CCOCC3)cc2)N2CCCCC2)cc1 (centres undefined),0,.,.,.,2,.
COc1ccc(CCNC(=O)c2ccc(Cl)cc2)cc1,14,45,0.6,0.8,-13,22
CCOc1ccc(NC(=O)C2CC(C)=C(C)CC2C(=O)O)cc1 (centres undefined),-7,-7,1.1,1.2,9,-19
Cc1nc(CNS(=O)(=O)c2ccc3ccccc3c2)cs1,.,45,0.5,2*,.,-101
Cn1c(=O)oc2cc(C(=O)c3ccccc3)ccc21,-10,20,0.8,1.1,10,-13
CCS(=O)(=O)N1CCC(C(=O)NCc2ccccc2OC)CC1,11,-6,1.1,1.3,-14,-35
CC(C)c1cc(NCC2CCCO2)n2c(nc3ccccc32)c1C#N (centres undefined),-8,0,1,0.3,10,73*
O=c1c2nnn(Cc3ccc(Cl)cc3)c2ncn1Cc1ccc(F)cc1,-6,7,0.9,1.1,6,-6
O=c1[nH]c(=O)n(C2CCCO2)cc1Br (centres undefined),4,-2,1,1,1,2
Cn1c(=O)c2c(ncn2CC(=O)Nc2cc(Cl)c(Cl)cc2Cl)n(C)c1=O,.,6,0.9,0.9,.,7
C1=CC2CC1CC2CN1CCN(c2ccccc2)CC1 (centres undefined),.,66*,0.3,0.8,.,20
O=C(CCC1COc2ccccc2O1)NCc1ccccc1 (centres undefined),12,59*,0.4,0.7,-11,32
C=CCn1c(SCCC)nc(O)cc1=O,-3,-7,1.1,1,-1,2
O=C(NCCCN1CCOCC1)C1COc2ccccc2O1 (centres undefined),-9,29,0.7,1.1,8,-8
Cc1cc2c(cc(C(=O)OCC(=O)NCc3cccs3)n2C(C)C)o1,5,50*,0.5,0.4,-9,65*
O=C(CNC1CCCCCC1)Nc1ccc(S(=O)(=O)NC2CC2)cc1,15,25,0.7,0.7,-14,29
C=CCN=C1SCC(=O)N1S(=O)(=O)c1ccccc1,3,40,0.6,1,-4,4
